Results published in the supplement of paper PMC10849652.
The full data set covers some 7,900 targets. This sample favours those with a hit. About 0.6% of all pairs of compound and target were hits.

Tests used:
Assay in all cases: log2 fold change, soluble protein after heating vs DMSO (PISA); higher = thermal stabilisation; K562 cells, 10 uM, 30 min; active = over 0.2 and 3.5 SD of the protein, either way, in both replicates (recomputed)
[1] = compound: C1=CC=C(C=C1)[C@H](COC2=CC3=C(C=C2)NC(=O)N3)NC(=O)C4=CC=CN(C4=O)CC5=CC(=C(C=C5)F)F
Procedure, shortened: (§1)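 K562 cells at 2×10^6 cells/mL were treated with 10 μM compound for 30 min. Aliquots were heated for 3 min across 48°C-58°C, pooled, and extracted in PBS with 0.5% NP-40 at 4°C; soluble protein was the supernatant after 21,000xg for 90 min. Soluble protein was quantified by TMTpro 16plex LC-MS/MS with channel sums equalised, and reported as log2 fold change in thermal stability against DMSO controls, with values from duplicates.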

[2] = compound: CC1=C(SC2=C1C(=N[C@H](C3=NN=C(N32)C)CC(=O)N)C4=CC=C(C=C4)Cl)C
Procedure, shortened: as §1

[3] = compound: CC1=C2C(=CC=C1)N=C(N(C2=O)C3=CC=CC=C3C)CN4C=NC5=C(N=CN=C54)N
Procedure, shortened: as §1

[4] = compound: Cc1sc2c(c1C)C(c1ccc(Cl)cc1)=N[C@@H](CC(=O)OC(C)(C)C)c1nnc(C)n1-2
Procedure, shortened: as §1

[5] = compound: c1ccc([C@@H]2C[C@H]2NC2CCNCC2)cc1
Procedure, shortened: as §1

Measured: log2 fold change

IFRD1 (UniProt O00458)
inactive: [1] -0.011 | [2] -0.069 | [3] 0.049 | [4] 0.02 | [5] 0.004

HIP1R (UniProt O75146)
inactive: [1] -0.038 | [2] 0.061 | [3] 0.1 | [4] -0.031 | [5] -0.02

HK2 (UniProt P52789)
inactive: [1] -0.006 | [2] 0.045 | [3] 0.007 | [4] -0.025 | [5] -0.016

GEMIN5 (UniProt Q8TEQ6)
inactive: [1] -0.004 | [2] -0.019 | [3] 0.022 | [4] 0.021 | [5] 0.005

HRAS (UniProt P01112)
inactive: [1] 0.015 | [2] 0.116 | [3] -0.03 | [4] 0.016 | [5] 0.138

FBL (UniProt P22087)
inactive: [1] 0.095 | [2] -0.267 | [3] -0.126 | [4] 0.18 | [5] 0.074

HEATR5B (UniProt Q9P2D3)
inactive: [1] -0.029 | [2] -0.015 | [3] 0.052 | [4] -0.071 | [5] 0.016

GTF3C5 isoform 3 (UniProt Q9Y5Q8)
inactive: [1] -0.097 | [2] -0.082 | [3] 0.103 | [4] 0.049 | [5] -0.159

GNAI3 (UniProt P08754)
inactive: [1] -0.005 | [2] 0.019 | [3] 0.011 | [4] -0.154 | [5] -0.032

IFT80 isoform 3 (UniProt Q9P2H3)
Sequence of UniProt Q9P2H3 (Q9P2H3 whole entry, looked up): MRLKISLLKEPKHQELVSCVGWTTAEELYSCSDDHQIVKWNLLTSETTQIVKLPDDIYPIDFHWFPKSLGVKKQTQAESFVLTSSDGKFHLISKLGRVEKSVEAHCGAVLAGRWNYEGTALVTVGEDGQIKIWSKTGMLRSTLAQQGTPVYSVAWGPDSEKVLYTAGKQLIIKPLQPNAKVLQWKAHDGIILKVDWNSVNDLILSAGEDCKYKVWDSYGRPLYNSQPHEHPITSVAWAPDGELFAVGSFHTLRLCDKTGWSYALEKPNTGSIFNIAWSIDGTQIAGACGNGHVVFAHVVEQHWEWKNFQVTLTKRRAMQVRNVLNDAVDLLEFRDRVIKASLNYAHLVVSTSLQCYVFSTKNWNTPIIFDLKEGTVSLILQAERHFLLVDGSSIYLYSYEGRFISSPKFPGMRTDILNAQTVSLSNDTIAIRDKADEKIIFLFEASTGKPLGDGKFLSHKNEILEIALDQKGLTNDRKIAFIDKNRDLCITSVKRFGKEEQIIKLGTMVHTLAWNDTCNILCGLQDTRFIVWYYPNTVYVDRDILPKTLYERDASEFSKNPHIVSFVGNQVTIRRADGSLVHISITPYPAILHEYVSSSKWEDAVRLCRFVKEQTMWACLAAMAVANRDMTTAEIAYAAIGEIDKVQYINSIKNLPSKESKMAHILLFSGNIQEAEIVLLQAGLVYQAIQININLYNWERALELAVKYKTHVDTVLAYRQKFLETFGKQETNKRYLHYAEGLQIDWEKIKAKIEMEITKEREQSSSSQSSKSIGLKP
inactive: [1] -0.011 | [2] 0.052 | [3] 0.083 | [4] -0.036 | [5] -0.027

FIS1 (UniProt Q9Y3D6)
inactive: [1] 0.047 | [2] 0.021 | [3] 0.035 | [4] -0.081 | [5] -0.011

GTPBP6 (UniProt O43824)
inactive: [1] 0.038 | [2] 0.007 | [3] 0.012 | [4] -0.062 | [5] -0.034

FANCD2 isoform 1 (UniProt Q9BXW9)
inactive: [1] -0.018 | [2] 0.068 | [3] 0.159 | [4] -0.041 | [5] -0.009

FNTA (UniProt P49354)
inactive: [1] -0.009 | [2] -0.024 | [3] 0.02 | [4] 0.04 | [5] -0.009

FOXK1 (UniProt P85037)
inactive: [1] 0.104 | [2] -0.042 | [3] 0.253 | [4] -0.402 | [5] 0.049

GSK3A (UniProt P49840)
inactive: [1] 0.006 | [2] 0.099 | [3] 0.02 | [4] -0.014 | [5] -0.034

GLYR1 (UniProt Q49A26)
inactive: [1] 0.147 | [2] 0.054 | [3] -0.016 | [4] 0.058 | [5] 0.067

FAT1 (UniProt Q14517)
inactive: [1] -0.059 | [2] -0.038 | [3] 0.126 | [4] -0.071 | [5] 0.155

GABARAPL1 isoform 2 (UniProt Q9H0R8)
inactive: [1] 0.02 | [2] 0.094 | [3] 0.073 | [4] -0.022 | [5] -0.036

GUSB (UniProt P08236)
inactive: [1] 0.019 | [2] -0.057 | [3] -0.048 | [4] 0.039 | [5] 0.053

FDXR isoform 7 (UniProt P22570)
inactive: [1] -0.069 | [2] 0.106 | [3] 0.038 | [4] -0.037 | [5] -0.01

FKBP3 (UniProt Q00688)
inactive: [1] 0.014 | [2] 0.003 | [3] 0.01 | [4] 0.011 | [5] -0.016

GALNT11 (UniProt Q8NCW6)
inactive: [1] -0.027 | [2] 0.096 | [3] 0.093 | [4] -0.097 | [5] -0.027

GLRX3 (UniProt O76003)
Sequence of UniProt O76003 (O76003 whole entry, looked up): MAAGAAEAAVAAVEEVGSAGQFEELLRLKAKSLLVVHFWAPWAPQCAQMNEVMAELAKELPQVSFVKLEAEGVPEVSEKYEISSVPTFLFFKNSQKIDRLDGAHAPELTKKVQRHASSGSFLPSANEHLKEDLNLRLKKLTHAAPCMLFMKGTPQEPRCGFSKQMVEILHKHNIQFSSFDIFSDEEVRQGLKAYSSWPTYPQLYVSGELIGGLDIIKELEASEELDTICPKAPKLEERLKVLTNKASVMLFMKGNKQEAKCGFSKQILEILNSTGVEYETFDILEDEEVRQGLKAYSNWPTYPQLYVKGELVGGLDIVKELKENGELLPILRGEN
inactive: [1] 0.04 | [2] 0.072 | [3] 0.072 | [4] -0.033 | [5] -0.018

HNRNPC isoform 2 (UniProt P07910)
Sequence of UniProt P07910 (P07910 whole entry, looked up): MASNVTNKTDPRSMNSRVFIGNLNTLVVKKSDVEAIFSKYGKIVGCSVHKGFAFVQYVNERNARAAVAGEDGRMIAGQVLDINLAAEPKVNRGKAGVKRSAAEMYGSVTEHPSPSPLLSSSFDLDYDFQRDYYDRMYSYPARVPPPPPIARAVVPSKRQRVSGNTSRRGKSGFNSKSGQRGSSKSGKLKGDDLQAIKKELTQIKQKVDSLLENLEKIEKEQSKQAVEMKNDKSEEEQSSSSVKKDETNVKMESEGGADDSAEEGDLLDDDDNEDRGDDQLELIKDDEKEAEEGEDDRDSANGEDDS
inactive: [1] 0.102 | [2] -0.441 | [3] -0.171 | [4] 0.07 | [5] 0.139

GUK1 isoform 2 (UniProt Q16774)
inactive: [1] -0.042 | [2] 0.003 | [3] 0.084 | [4] -0.021 | [5] 0.031

GYS1 (UniProt P13807)
Sequence of UniProt P13807 (P13807 whole entry, looked up): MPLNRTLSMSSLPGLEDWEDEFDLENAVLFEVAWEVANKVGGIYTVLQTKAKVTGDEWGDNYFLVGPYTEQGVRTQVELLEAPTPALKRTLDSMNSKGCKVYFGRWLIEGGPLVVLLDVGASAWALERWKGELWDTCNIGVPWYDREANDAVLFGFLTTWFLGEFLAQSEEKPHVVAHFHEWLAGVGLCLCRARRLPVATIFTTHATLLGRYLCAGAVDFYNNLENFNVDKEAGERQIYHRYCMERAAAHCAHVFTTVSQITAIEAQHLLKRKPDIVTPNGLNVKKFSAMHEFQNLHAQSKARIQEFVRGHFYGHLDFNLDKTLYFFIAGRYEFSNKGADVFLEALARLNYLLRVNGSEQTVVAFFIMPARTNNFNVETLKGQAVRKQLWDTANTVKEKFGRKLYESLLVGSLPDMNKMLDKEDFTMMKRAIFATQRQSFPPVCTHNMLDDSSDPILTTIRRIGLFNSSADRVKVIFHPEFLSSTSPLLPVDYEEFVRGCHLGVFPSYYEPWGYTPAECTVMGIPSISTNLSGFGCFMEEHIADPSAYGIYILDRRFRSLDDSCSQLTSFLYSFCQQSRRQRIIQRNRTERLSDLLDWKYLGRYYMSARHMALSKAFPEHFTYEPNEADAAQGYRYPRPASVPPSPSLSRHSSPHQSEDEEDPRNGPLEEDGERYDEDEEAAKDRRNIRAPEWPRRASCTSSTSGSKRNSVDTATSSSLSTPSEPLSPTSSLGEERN
inactive: [1] 0.007 | [2] -0.13 | [3] -0.02 | [4] 0.023 | [5] 0.054

GTF2E1 (UniProt P29083)
inactive: [1] -0.086 | [2] 0.089 | [3] 0.136 | [4] -0.052 | [5] 0.034

IFITM3 (UniProt Q01628)
Sequence of UniProt Q01628 (Q01628 whole entry, looked up): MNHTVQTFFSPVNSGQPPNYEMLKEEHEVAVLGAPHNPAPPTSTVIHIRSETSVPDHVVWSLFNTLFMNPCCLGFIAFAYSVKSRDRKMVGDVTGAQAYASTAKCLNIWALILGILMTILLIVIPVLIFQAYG
inactive: [1] 0.038 | [2] -0.024 | [3] -0.06 | [4] 0.081 | [5] -0.014

HIST2H3A (UniProt Q71DI3)
inactive: [1] 0.068 | [2] -0.153 | [3] -0.266 | [4] -0.221 | [5] 0.192

IFT74 (UniProt Q96LB3)
inactive: [1] 0.134 | [2] 0.11 | [3] 0.163 | [4] 0.003 | [5] -0.069

IFRD2 isoform 2 (UniProt Q12894)
Sequence of UniProt Q12894 (Q12894 whole entry, looked up): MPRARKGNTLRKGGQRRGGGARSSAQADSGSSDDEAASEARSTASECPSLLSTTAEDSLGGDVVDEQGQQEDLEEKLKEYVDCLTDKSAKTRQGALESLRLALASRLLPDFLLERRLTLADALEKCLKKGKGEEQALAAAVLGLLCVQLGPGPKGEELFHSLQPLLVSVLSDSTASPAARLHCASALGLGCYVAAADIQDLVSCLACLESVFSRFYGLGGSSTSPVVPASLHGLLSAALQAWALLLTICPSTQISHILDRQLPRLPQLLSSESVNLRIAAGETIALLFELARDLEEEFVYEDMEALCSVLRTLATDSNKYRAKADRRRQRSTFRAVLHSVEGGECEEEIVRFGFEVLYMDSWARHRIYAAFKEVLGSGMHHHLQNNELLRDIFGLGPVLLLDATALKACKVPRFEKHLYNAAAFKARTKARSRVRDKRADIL
inactive: [1] -0.013 | [2] -0.091 | [3] -0.055 | [4] 0.063 | [5] 0.061

HMGN2 (UniProt P05204)
inactive: [1] -0.099 | [2] -0.056 | [3] -0.033 | [4] 0.021 | [5] 0.07

HNRNPH1 (UniProt P31943)
Sequence of UniProt P31943 (P31943 whole entry, looked up): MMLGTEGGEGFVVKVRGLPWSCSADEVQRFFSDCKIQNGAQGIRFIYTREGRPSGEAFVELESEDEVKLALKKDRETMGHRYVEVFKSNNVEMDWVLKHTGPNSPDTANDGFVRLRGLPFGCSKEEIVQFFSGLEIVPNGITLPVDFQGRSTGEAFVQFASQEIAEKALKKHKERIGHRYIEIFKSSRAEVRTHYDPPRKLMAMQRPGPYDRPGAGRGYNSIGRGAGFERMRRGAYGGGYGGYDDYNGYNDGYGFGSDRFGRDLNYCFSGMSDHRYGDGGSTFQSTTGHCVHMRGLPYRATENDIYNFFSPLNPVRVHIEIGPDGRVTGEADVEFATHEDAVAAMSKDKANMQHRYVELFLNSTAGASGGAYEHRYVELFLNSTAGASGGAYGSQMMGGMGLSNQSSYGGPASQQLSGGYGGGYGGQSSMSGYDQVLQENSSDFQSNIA
inactive: [1] -0.032 | [2] -0.007 | [3] 0.045 | [4] -0.015 | [5] -0.017

GABARAPL2 (UniProt P60520)
inactive: [1] 0.037 | [2] 0.035 | [3] 0.039 | [4] -0.038 | [5] -0.055

FAM91A1 (UniProt Q658Y4)
inactive: [1] 0 | [2] 0.04 | [3] 0.028 | [4] 0.013 | [5] -0.043

HDAC7 isoform 5 (UniProt Q8WUI4)
inactive: [1] -0.008 | [2] 0.039 | [3] -0.004 | [4] -0.026 | [5] -0.003

GLIPR2 (UniProt Q9H4G4)
inactive: [1] -0.092 | [2] -0.091 | [3] -0.009 | [4] 0.028 | [5] -0.017

HNRNPK isoform 2 (UniProt P61978)
inactive: [1] -0.027 | [2] 0.012 | [3] 0.047 | [4] -0.023 | [5] 0.013

FBXO6 (UniProt Q9NRD1)
inactive: [1] 0.013 | [2] 0.087 | [3] 0.041 | [4] -0.041 | [5] -0.032

HSPA8 (UniProt E9PN89)
inactive: [1] 0 | [2] 0.094 | [3] 0.123 | [4] 0.133 | [5] 0.104

GIGYF2 (UniProt Q6Y7W6)
inactive: [1] -0.006 | [2] 0.057 | [3] 0.057 | [4] 0.012 | [5] -0.046

GLB1 (UniProt P16278)
Sequence of UniProt P16278 (P16278 whole entry, looked up): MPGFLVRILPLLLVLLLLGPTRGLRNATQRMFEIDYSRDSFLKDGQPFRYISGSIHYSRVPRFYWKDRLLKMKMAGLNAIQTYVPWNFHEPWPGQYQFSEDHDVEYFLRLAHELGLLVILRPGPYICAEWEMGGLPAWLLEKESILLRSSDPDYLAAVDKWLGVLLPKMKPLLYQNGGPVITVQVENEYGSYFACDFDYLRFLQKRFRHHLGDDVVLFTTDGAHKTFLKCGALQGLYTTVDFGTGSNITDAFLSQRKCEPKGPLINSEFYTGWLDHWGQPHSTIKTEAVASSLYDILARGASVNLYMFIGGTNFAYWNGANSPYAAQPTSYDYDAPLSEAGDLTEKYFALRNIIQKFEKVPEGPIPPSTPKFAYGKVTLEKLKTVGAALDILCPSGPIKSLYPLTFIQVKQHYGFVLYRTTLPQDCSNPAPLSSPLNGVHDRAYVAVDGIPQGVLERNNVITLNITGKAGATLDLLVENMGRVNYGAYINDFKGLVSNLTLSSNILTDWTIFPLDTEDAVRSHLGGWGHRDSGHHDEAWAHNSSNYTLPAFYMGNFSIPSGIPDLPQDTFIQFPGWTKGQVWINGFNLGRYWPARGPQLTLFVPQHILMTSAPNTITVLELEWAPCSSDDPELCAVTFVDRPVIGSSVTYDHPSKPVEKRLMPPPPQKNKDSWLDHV
inactive: [1] 0.042 | [2] -0.065 | [3] 0.011 | [4] -0.043 | [5] 0.026

HDGFL2 (UniProt Q7Z4V5)
inactive: [1] -0.043 | [2] 0.007 | [3] -0.03 | [4] -0.012 | [5] 0.065

GNL1 (UniProt P36915)
inactive: [1] -0.042 | [2] -0.007 | [3] 0.099 | [4] -0.037 | [5] -0.038

GNG5 (UniProt P63218)
Sequence of UniProt P63218 (P63218 whole entry, looked up): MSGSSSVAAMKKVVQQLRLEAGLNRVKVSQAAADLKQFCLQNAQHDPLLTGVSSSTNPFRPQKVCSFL
inactive: [1] 0.044 | [2] 0.063 | [3] 0.012 | [4] -0.064 | [5] 0.018

FIBP (UniProt O43427)
inactive: [1] 0.091 | [2] 0.152 | [3] 0.042 | [4] -0.105 | [5] -0.011

ICAM1 (UniProt P05362)
inactive: [1] -0.005 | [2] 0.021 | [3] 0.049 | [4] 0.012 | [5] 0.031

GYG1 (UniProt P46976)
inactive: [1] 0.02 | [2] -0.077 | [3] -0.046 | [4] -0.008 | [5] -0.019

GBE1 (UniProt Q04446)
Sequence of UniProt Q04446 (Q04446 whole entry, looked up): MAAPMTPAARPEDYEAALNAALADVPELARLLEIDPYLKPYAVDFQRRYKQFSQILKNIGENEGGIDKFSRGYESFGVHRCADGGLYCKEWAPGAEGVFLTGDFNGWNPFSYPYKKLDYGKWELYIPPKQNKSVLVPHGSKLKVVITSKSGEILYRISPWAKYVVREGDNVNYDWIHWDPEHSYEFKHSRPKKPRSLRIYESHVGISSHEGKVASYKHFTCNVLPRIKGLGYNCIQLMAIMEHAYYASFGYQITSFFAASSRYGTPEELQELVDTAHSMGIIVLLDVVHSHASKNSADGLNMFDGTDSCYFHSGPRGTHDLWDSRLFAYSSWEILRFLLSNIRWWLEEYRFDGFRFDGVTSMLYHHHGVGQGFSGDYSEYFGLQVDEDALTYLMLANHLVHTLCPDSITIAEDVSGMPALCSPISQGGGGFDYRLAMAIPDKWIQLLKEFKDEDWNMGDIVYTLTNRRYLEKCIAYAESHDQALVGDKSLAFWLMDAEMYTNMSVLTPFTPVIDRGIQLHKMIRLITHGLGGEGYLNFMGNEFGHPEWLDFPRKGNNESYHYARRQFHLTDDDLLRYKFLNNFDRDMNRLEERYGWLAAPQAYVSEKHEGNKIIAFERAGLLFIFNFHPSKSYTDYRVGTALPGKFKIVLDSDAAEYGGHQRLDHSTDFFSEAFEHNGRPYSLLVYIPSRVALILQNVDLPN
inactive: [1] -0.116 | [2] 0.01 | [3] -0.009 | [4] 0.03 | [5] 0.008

GMEB1 (UniProt Q9Y692)
inactive: [1] 0.02 | [2] 0.084 | [3] -0.007 | [4] 0.024 | [5] 0.022

GID4 (UniProt Q8IVV7)
Sequence of UniProt Q8IVV7 (Q8IVV7 whole entry, looked up): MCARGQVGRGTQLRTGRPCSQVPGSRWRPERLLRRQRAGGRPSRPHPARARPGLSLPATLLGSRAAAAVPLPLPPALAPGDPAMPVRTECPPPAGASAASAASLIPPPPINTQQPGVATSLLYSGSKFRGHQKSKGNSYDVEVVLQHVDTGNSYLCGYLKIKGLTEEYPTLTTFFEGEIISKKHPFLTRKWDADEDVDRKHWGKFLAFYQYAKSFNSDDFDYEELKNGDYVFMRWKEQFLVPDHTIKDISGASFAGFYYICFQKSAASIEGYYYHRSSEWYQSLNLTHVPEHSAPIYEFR
inactive: [1] -0.012 | [2] -0.021 | [3] 0.138 | [4] 0.048 | [5] 0.009
